Among all 1,200 compounds or so, about 290 (24%) were called active. Inconclusive results (about 3%) are left out.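 How the source made its calls: active means compounds lowering cell viability signal with fitted half-maximal concentration at most ten times their highest tested concentration; inconclusive means flat fit with 30 to 70% signal loss, or poor fit; inactive means the rest.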 Not all results are given here. Measured potencies and affinities stand elsewhere.
experiment: cytotoxicity in HEK293T cells – cell-based, CellTiter-Glo luminescence, cherry-picks, cytotoxicity control for LMP1 NF-kB inhibitor project, dose response (AID 504861); details: HEK293T viability, CellTiter-Glo ATP luminescence, 48 h; series mostly up to 26 µM

**Q.** Which outcome does the source give for O=C(O)c1ccc(N/N=C/c2cc3cc4c(cc3nc2Cl)OCCO4)cc1 here?
**A.** inactive

**Q.** Which outcome does the source give for O=C(Cc1cccc2ccccc12)Nc1ccc(-c2cc3ccccc3oc2=O)cc1 here?
**A.** inactive

**Q.** For NC(=O)N/N=C/c1ccc(N2CCOCC2)s1, which outcome is on record?
**A.** inactive

**Q.** For CC1(C)CC(NS(=O)(=O)c2ccc(F)cc2)CC(C)(C)N1, which outcome is on record?
**A.** inactive

**Q.** With O=[N+]([O-])c1ccc(N2CCN(Cc3cccc([N+](=O)[O-])c3)CC2)cc1 as the compound, how does the outcome read?
**A.** inactive

**Q.** For O=c1[nH]c(=O)n([C@H]2C[C@H](O)[C@@H](CO)O2)cc1F, which outcome is on record?
**A.** inactive

**Q.** For c1ccc(-c2nnc(-c3ccccn3)s2)nc1, which outcome is on record?
**A.** inactive

**Q.** For Cc1c(NC(=O)c2cccc(NC(=O)COc3ccccc3C#N)c2)c(=O)n(-c2ccccc2)n1C, which outcome is on record?
**A.** inactive

**Q.** With Cc1ccc(C(=O)Nc2cccc(C(=O)O)c2)cc1S(=O)(=O)N1CCCCC1 as the compound, how does the outcome read?
**A.** inactive

**Q.** For Cc1cccc(C)c1Nc1nc2ccccc2o1, which outcome is on record?
**A.** inactive

**Q.** With Cc1nc(Nc2nc3ccccc3o2)nc2c1CCC2 as the compound, how does the outcome read?
**A.** inactive

**Q.** With COc1ccc(C=NNc2nc3ccccc3s2)cc1 as the compound, how does the outcome read?
**A.** inactive

**Q.** With CC1CCCN(C(=O)COC(=O)c2n[nH]c3ccccc23)C1 (stereo not drawn) as the compound, how does the outcome read?
**A.** inactive

**Q.** With COc1c(S(=O)(=O)N2CCN(c3ccc(F)cc3)CC2)ccc(Cl)c1Cl as the compound, how does the outcome read?
**A.** inactive

**Q.** For CC(=O)c1ccc(-c2nc3c4ccccc4ccn3c2C(C)=O)o1, which outcome is on record?
**A.** inactive

**Q.** With Cc1nn(-c2ccccc2)c(Cl)c1C1C(C#N)=C(N)Oc2n[nH]c(C)c21 (stereo not drawn) as the compound, how does the outcome read?
**A.** inactive

**Q.** With CCCCN(c1ccccc1)c1ncnc(N)c1[N+](=O)[O-] as the compound, how does the outcome read?
**A.** inactive

**Q.** Which outcome does the source give for CN1CCN(CCOc2ccc(Cc3ccccc3)cc2)CC1 here?
**A.** inactive

**Q.** With OC(CCCN1CCCCC1)(c1ccccc1)c1ccccc1 as the compound, how does the outcome read?
**A.** inactive

**Q.** For COc1ccc(/C=C/C(=O)OCC(=O)NCc2ccco2)cc1OC, which outcome is on record?
**A.** inactive

**Q.** Which outcome does the source give for NNC(=O)c1cccc(COc2ccc3c(c2)CCC3)c1 here?
**A.** inactive

**Q.** For O=c1c([N+](=O)[O-])cn(Cc2ccccc2)c(=O)n1Cc1ccccc1, which outcome is on record?
**A.** inactive

**Q.** For O=C1CSC(=S)N1Cc1ccccc1, which outcome is on record?
**A.** inactive

**Q.** Which outcome does the source give for CCOC(=O)C1=C(O)/C(=C/c2ccc(CNC(=O)C(=O)Nc3ccc(C)cc3)o2)N=C1C here?
**A.** inactive

**Q.** For O=C1CN(C(=O)c2ccc(F)c(S(=O)(=O)N3CCOCC3)c2)c2ccccc2N1, which outcome is on record?
**A.** inactive

**Q.** With COC(=O)[C@H](C)[C@H]1C[C@]1(C)[C@H](NC(=O)OCc1ccccc1)c1ccccc1 as the compound, how does the outcome read?
**A.** inactive

**Q.** With Clc1ccccc1C1=Nn2c(nnc2-c2ccncc2)SC1 as the compound, how does the outcome read?
**A.** inactive

**Q.** Which outcome does the source give for Cc1cc(N/N=C\c2ccc(Br)cc2)nc(-n2nc(C)cc2C)n1 here?
**A.** inactive

**Q.** For COc1ccc(S(=O)(=O)N2CCN(C(=S)NCC3CCCO3)CC2)cc1OC (stereo not drawn), which outcome is on record?
**A.** inactive

**Q.** Which outcome does the source give for Oc1c(N=NC(=S)Nc2ccccc2F)c2ccccc2n1Cc1ccccc1Cl here?
**A.** inactive

**Q.** With COc1ccc(C2=NN(C(=O)CSC3=NN4CCCC(=O)N=C4S3)C(c3cccc(OC)c3OC)C2)cc1 (stereo not drawn) as the compound, how does the outcome read?
**A.** inactive

**Q.** For O=C(NC1=NCCS1)c1cc2ccccc2o1, which outcome is on record?
**A.** inactive

**Q.** With O=C(O)[C@@H]1[C@H]2C[C@H]3c4[nH]c5ccccc5c4CCN3C[C@@H]2CC[C@@H]1O as the compound, how does the outcome read?
**A.** inactive

**Q.** Which outcome does the source give for Cc1ccnc(NC(=O)c2ccc(OCC3CCCO3)cc2)c1 (stereo not drawn) here?
**A.** inactive

**Q.** With Cc1ccnc(NC(=O)c2ccc(C(=O)c3ccccc3)cc2)c1 as the compound, how does the outcome read?
**A.** inactive

**Q.** Which outcome does the source give for COc1ccc(C(c2c(C)n(C)n(-c3ccccc3)c2=O)c2c(C)n(C)n(-c3ccccc3)c2=O)c(OC)c1OC here?
**A.** inactive

**Q.** Which outcome does the source give for CCCNC(=O)N1CCN(S(=O)(=O)c2ccc(C)c(C)c2)CC1 here?
**A.** inactive

**Q.** For O=C(CCC(=O)NNC(=O)Nc1cccc(Cl)c1)NCc1ccccc1, which outcome is on record?
**A.** inactive

**Q.** For Cc1cc(NCCCn2ccnc2)n2ncc(-c3ccccc3)c2n1, which outcome is on record?
**A.** inactive

**Q.** With O=C(Nc1cnc2ccccn2c1=O)c1ccc(Cl)cc1Cl as the compound, how does the outcome read?
**A.** inactive

**Q.** For O=C1c2cccc3c(O)ccc(c23)C(=O)N1c1ccc(Cl)cc1, which outcome is on record?
**A.** inactive

**Q.** Which outcome does the source give for CC(=O)c1ccc(-n2nnnc2SCC(=O)N2CCc3ccccc3C2)cc1 here?
**A.** inactive

**Q.** Which outcome does the source give for COc1cc(N)c(Cl)cc1C(=O)NC1CCN(Cc2ccccc2)CC1 here?
**A.** inactive

**Q.** Which outcome does the source give for CCOc1ccc(NC(=O)c2cnsn2)cc1 here?
**A.** inactive

**Q.** Which outcome does the source give for COc1ccc(-n2c(C)c(C(C)=O)c3cc(O)ccc32)cc1 here?
**A.** inactive

**Q.** For Clc1ccc(-n2nnnc2Sc2ncnc3sccc23)cc1, which outcome is on record?
**A.** inactive

**Q.** With COc1cc2nc(NC(=O)c3ccco3)sc(=O)c2cc1OC as the compound, how does the outcome read?
**A.** inactive

**Q.** Which outcome does the source give for O=C(Nc1ccc(Cl)cc1)c1ccco1 here?
**A.** inactive

**Q.** Which outcome does the source give for COc1cccc(/C=C2\SC(=S)N(CCC(=O)NCCc3ccc(O)cc3)C2=O)c1 here?
**A.** inactive

**Q.** With COc1ccc(NC(=O)Cn2nnc(C(=O)NCc3ccccc3)c2N)c(OC)c1 as the compound, how does the outcome read?
**A.** inactive

**Q.** With CNC(=O)C1=NCCCc2cc(OC)c(OC)cc21 as the compound, how does the outcome read?
**A.** inactive

**Q.** For CCc1ccc(/C=C2\SC(=S)N(CCCC(=O)Nc3ccccn3)C2=O)cc1, which outcome is on record?
**A.** inactive

**Q.** With COc1ccc(OC)c2[nH]c(=O)c(CCNC(=O)c3ccc(S(=O)(=O)N(C)C)cc3)cc12 as the compound, how does the outcome read?
**A.** inactive

**Q.** For O=C(NOCc1ccccc1)c1ccc(Cl)cc1Cl, which outcome is on record?
**A.** inactive

**Q.** With CCOC(=O)c1nc(NCc2ccccc2F)c2ccccc2n1 as the compound, how does the outcome read?
**A.** inactive

**Q.** With C/C(=N\NS(=O)(=O)c1ccc([N+](=O)[O-])cc1)c1cccs1 as the compound, how does the outcome read?
**A.** inactive

**Q.** Which outcome does the source give for CC1Cc2ccccc2N1c1ncnc(N)c1[N+](=O)[O-] (stereo not drawn) here?
**A.** inactive

**Q.** Which outcome does the source give for O=C(/C=C/Nc1ccc(F)cc1Br)c1ccccc1 here?
**A.** inactive

**Q.** For COc1ccc(C(=O)Nc2nnc(SCC(=O)NC3CC3)s2)cc1, which outcome is on record?
**A.** inactive

**Q.** For O=C(COc1ccc2ccccc2c1)NCCNC(=O)COc1ccc2ccccc2c1, which outcome is on record?
**A.** inactive

**Q.** For Cc1ccc(C(=O)CSc2nnnn2C(C)C)c(C)c1, which outcome is on record?
**A.** inactive

**Q.** Which outcome does the source give for O=C(Nc1nnc(-c2cccs2)o1)c1cccc(C(F)(F)F)c1 here?
**A.** inactive

**Q.** With COc1ccc(C(=O)Nc2cccc(C(=O)N/N=C/c3ccc(OC)cc3OC)c2)cc1 as the compound, how does the outcome read?
**A.** inactive

**Q.** Which outcome does the source give for COc1ccc(OCc2cccc(C(=O)Nn3cc([N+](=O)[O-])cn3)c2)cc1 here?
**A.** inactive

**Q.** Which outcome does the source give for Cc1ccc(C(=O)N2CCN(c3ccc(NC(=O)CSc4ccc(Cl)cc4)cc3)CC2)cc1 here?
**A.** inactive

**Q.** Which outcome does the source give for Cc1nnc(SCc2cnc(-c3ccc(C(C)C)cc3)s2)n1C here?
**A.** inactive

**Q.** Which outcome does the source give for Cc1cc(NC(=O)CSc2ccnc(=O)[nH]2)no1 here?
**A.** inactive

**Q.** With O=C1OCCC1Sc1nnc(-c2ccc(Cl)cc2Cl)o1 (stereo not drawn) as the compound, how does the outcome read?
**A.** inactive

**Q.** With O=c1[nH]c(Nc2nc3ccccc3o2)nc2c1CCCC2 as the compound, how does the outcome read?
**A.** inactive

**Q.** For O=C(CC(c1ccc(F)cc1)c1ccco1)N1CCOCC1 (stereo not drawn), which outcome is on record?
**A.** inactive

**Q.** Which outcome does the source give for O=C(Nc1ccc(CN2CCOCC2)cc1)c1cc2ccccn2n1 here?
**A.** inactive

**Q.** Which outcome does the source give for Clc1ccc(-c2ccnc(Oc3ccc4ccccc4c3)n2)cc1 here?
**A.** inactive

**Q.** With CC(C)(C)c1cc(C(=O)NNC(=O)Nc2cccc(Cl)c2)n(Cc2ccccc2)n1 as the compound, how does the outcome read?
**A.** inactive
